Source: PubChem BioAssay
SKN-1 inh – blocks SKN-1 activity in C. elegans; inhibition, % at 21.8 µM; 360,000 compounds, 0.49% hits; C. elegans VP596 Pgst-4::GFP/RFP ratio, acrylamide-induced, 24 h;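 active means interference check ratio from 0.5 to 1.5 plus GFP to RFP signal ratio inhibition reaching or exceeding a fixed threshold, cut at about 30% in these data, passing the limit was not always enough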
NRP1-CendR mod – NRP-1/CendR interaction modulation; FAM-RPARPAR peptide binding to NRP-1, fluorescence polarization; inhibition, % at 25 µM; 360,000 compounds, 0.85% hits;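 active means inhibition or corrected inhibition above about 18%, plus a signal ratio from 0.5 to 1.5, limit read from the data, passing the limit was not always enough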
MPTP inh – blocks calcium-induced mitochondrial swelling; 360,000 compounds, 1.4% hits; isolated mouse mitochondria, Ca2+ swelling absorbance, 30 min; inhibition, % at 10 µM; AID 602449;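 active means inhibition of 50% or more, scaled per plate between neutral and stimulator controls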
ATG4B inh – ATG4B (human) cysteine protease inhibition; Q9Y4P1; ATG4B cleavage of LC3-PLA2, NBD-HPC fluorescence, 1 h; inhibition, % at 8.33 µM; 340,000 compounds, 0.51% hits; AID 504462; in the data active means inhibition above about 40%
Target sequence (Q9Y4P1 whole entry, looked up): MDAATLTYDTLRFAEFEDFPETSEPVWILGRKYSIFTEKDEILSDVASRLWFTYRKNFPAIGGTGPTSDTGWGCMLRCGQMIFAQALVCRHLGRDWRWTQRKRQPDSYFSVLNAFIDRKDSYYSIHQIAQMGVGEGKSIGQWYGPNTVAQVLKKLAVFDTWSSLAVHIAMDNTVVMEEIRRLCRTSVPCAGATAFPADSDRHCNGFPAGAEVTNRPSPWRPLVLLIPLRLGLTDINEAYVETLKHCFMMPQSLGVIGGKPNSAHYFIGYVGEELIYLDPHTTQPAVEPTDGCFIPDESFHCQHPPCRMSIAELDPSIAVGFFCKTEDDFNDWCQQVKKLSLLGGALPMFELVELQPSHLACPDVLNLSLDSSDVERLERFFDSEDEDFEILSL
F508del corr – CFTR F508del correction in bronchial cells; AID 720511; CFBE cells, YFP halide quenching; stimulated with forskolin plus potentiator P3; % fluorescence drop versus neutral controls; 350,000 compounds, 0.36% hits; activity (quench increase), % at 7.58 µM;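 active means mean added fluorescence quench of at least 8% versus neutral control, with both replicates also reaching 8%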;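 further: cells transiently co-express mutant CFTR-F508del with the halide-sensitive YFP; corrector assay measuring rescue of mutant channel to the surface after 24 h compound exposure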
Rh123 counter – membrane potential counter-screen of mitochondrial pore inhibitors; shares compounds with MPTP inh; isolated mitochondria, Rhodamine 123 fluorescence; inhibition, % at 10 µM; 5,000 compounds, 78% hits; AID 624504; in the data active means inhibition above about 22%
MPTP abs DR – MPTP inhibition, dose response swelling confirmation | shares compounds with MPTP inh | isolated mitochondria swelling, absorbance | IC50, µM | 780 compounds, 58% hits | AID 651561; in the data active means IC50 below about 20 µM
MPTP counter DR – counter-screen for mitochondrial permeability transition pore inhibitors, dose response; shares compounds with MPTP inh; isolated mitochondria counterscreen, fluorescence read-out; IC50, µM; 780 compounds, 49% hits; in the data active means IC50 below about 80 µM
Hits are given with their value; - = inactive; . = no result given; ! = a repeat was not active. Most compounds without a hit are left out; they make up all but 2.7% or so of the library.

SMILES	SKN-1 inh	NRP1-CendR mod	MPTP inh	ATG4B inh	F508del corr	Rh123 counter	others
OCc1nc2nc(Cl)c(Cl)nc2[nH]1	-	-	-	-	-	.
CCCOc1ncnc2c1[nH]c1ccc(OC)cc12	-	-	-	-	-	.
COCCNC[C@H]1[C@H](c2ccccc2)[C@H](CO)N1c1nc(C)c(C)s1	.	.	.	.	-	.
O=C(Nc1ccc(Cl)cc1)Nc1ccccc1Sc1ncc([N+](=O)[O-])s1	-	-	85.8	-	-	72.8
O=C(Nc1cccs1)Nc1c(F)c(F)cc(F)c1F	-	-	-	-	-	.
CSc1ncc(Cl)c(C(=O)C(C#N)c2nc3c(C)cc(C)cc3c(=O)[nH]2)n1 (stereo not given)	-	-	91.1	-	-	72.6
OCCN1CCN(CCCN2c3ccccc3Sc3ccc(Cl)cc32)CC1	-	-	53.0	-	-	-
C[C@H]1CCCCO[C@H](CN(C)C(=O)Nc2cccc3ccccc23)[C@@H](C)CN([C@@H](C)CO)C(=O)c2cc(NS(C)(=O)=O)ccc2O1	.	.	.	.	-	.
C[C@@H]1CCCCO[C@H](CN(C)C(=O)Cc2ccccc2)[C@H](C)CN([C@@H](C)CO)C(=O)c2cc(NC(=O)NC3CCCCC3)ccc2O1	.	.	.	.	-	.
CCN(CC)CCCNC(=O)c1cc(-c2ccc(Cl)c(Cl)c2)on1	-	-	79.4	-	-	-
O=C(NCc1nc(-c2ccc(C(F)(F)F)cc2)no1)Nc1ccc(F)cc1F	-	-	54	-	-	69
O=C(NCCCN1CCc2ccccc2C1)Nc1ccc(Br)cc1	-	-	93	-	.	103
CCOC(=O)Cn1nc(C)c(NC(=O)c2cccc([N+](=O)[O-])c2)c1C	-	-	-	-	-	.
C/C(=N\NC(=O)c1ccc(-c2ccccc2)cc1)C1C(=O)c2ccccc2C1=O	-	-	76.2	-	-	43.0
CC(C)N(C[C@H]1[C@H](c2ccccc2)[C@@H](CO)N1S(C)(=O)=O)C(=O)CN(C)C	.	.	.	.	-	.
Oc1c(Cl)cc(Cl)cc1/C=C/c1ccc2cccc(O)c2n1	-	-	97.5	-	-	74.1
CCc1cccc(NC(=O)Nc2cccs2)c1	-	-	79	-	.	99
CCOc1cc(CNCCO)cc(Br)c1OCc1ccc(Cl)cc1	-	-	90.1	-	.	-	MPTP abs DR=3.79;MPTP counter DR=61.2
CCCCNC(=O)c1onc(CSc2ccc(Cl)cc2)c1C(=O)NCCCC	-	-	-	-	-	.
COc1ccc(NC(=O)Nc2cccs2)cc1Cl	-	-	74	-	-	80
N=c1n(CC(=O)c2ccc([N+](=O)[O-])cc2)c2ccccc2n1Cc1ccccc1	-	-	-	-	.	.
C/C(=N\Nc1cc(C)nc(NCc2ccccc2)n1)c1cccc([N+](=O)[O-])c1	-	-	-	-	-	.
Cc1cccc(S(=O)(=O)N2CCCCN3[C@H](C2)[C@@H](c2ccc(C#C[C@H](C)O)cc2)[C@@H]3CO)c1	.	.	.	.	-	.
COc1cc(C2SCCS2)cc(Br)c1Oc1ncccc1[N+](=O)[O-]	-	-	58.3	-	-	32.6
O=C(Cc1sc(-c2ccccc2)nc1-c1ccccc1)Nc1ccc(Cl)cc1	-	-	69	-	.	-	MPTP abs DR=12;MPTP counter DR=<2.5
SMILES	SKN-1 inh	NRP1-CendR mod	MPTP inh	ATG4B inh	F508del corr	Rh123 counter	others
O=C(Nc1ccc(Cc2ccncc2)cc1)c1ccc(Cl)c([N+](=O)[O-])c1	-	-	54	-	.	75
CO[C@H]1CN(C)C(=O)c2cc(NC(=O)C3CC3)ccc2OC[C@H](C)N(CC2CC2)C[C@H]1C	.	.	.	.	-	.
CN1C[C@@H](O)COC[C@@H]2O[C@H](CC(=O)N3CCN(c4ccccc4)CC3)CC[C@H]21	.	.	.	.	-	.
CC1CCCCN1S(=O)(=O)c1ccc(C(=O)Nc2ccccc2-c2nc3ccccc3[nH]2)cc1 (stereo not given)	-	-	74.2	-	-	74.6
CNCCCC1Sc2ccccc2Oc2ccccc21 (stereo not given)	-	-	79	-	.	-	MPTP abs DR=5.1;MPTP counter DR=-
O=S(=O)(c1ccc(NC(=S)NC23CC4CC(CC(C4)C2)C3)cc1)N1CCCCC1	-	-	89.8	.	-	60.7
C=CCC(c1ccccc1F)N(CCN1CCOCC1)C(=O)Nc1cccc(Cl)c1 (stereo not given)	-	-	-	-	.	.
Cc1cc(NC(=O)c2cccs2)n(-c2nc3ccccc3[nH]2)n1	-	-	-	-	-	.
CO[C@H]1CN(C)C(=O)c2cc(NC(=O)Nc3c(C)noc3C)ccc2OC[C@@H](C)N(CC2CC2)C[C@H]1C	.	.	.	.	-	.
O=C(CCN1CCc2ccccc2C(c2ccccc2)C1)c1ccc2c(c1)OCCO2 (stereo not given)	-	-	83	-	.	-
C[C@H]1CN([C@@H](C)CO)C(=O)c2cc(NC(=O)Cn3cnnn3)ccc2O[C@H]1CN(C)C(=O)Nc1cccc2ccccc12	.	.	.	.	-	.
CCOC(=O)N1CCN(C(=O)c2cc(Cl)c(Cl)cc2C(=O)O)CC1	-	-	54.8	-	-	-	MPTP abs DR=-;MPTP counter DR=-
O=C(Nc1ccccc1-c1nc2ccccc2[nH]1)c1ccc(S(=O)(=O)N2CCCCC2)cc1	-	-	50.5	-	.	28.0
O=C(Nc1cccc(S(=O)(=O)N2CCCCCC2)c1)c1cc(=O)c2ccccc2o1	-	-	52	-	.	64
COc1ccc(-c2nc(-c3ccc(NC(=O)c4ccncc4)cc3)no2)cc1OC	-	-	-	-	.	.
Cc1cccc(Cn2nc(C(C)(C)C)cc2C(=O)Nc2ccc(F)cc2)c1	-	-	83	-	-	87
CCN1CCN(Cc2ccc(NC(=O)c3ccc(C)c(NC(=O)C(=O)c4c[nH]c5ccccc45)c3)cc2C(F)(F)F)CC1	-	-	94!	-	-	-
Cc1ccc([C@@H]2CC(=O)[C@@H]3CN(S(=O)(=O)c4ccccc4C)[C@H](c4ccc(Cl)cc4)C[C@@H]3N2S(=O)(=O)c2ccc(C)cc2)cc1	-	-	58	.	-	77
CCCC(=O)N1CC2(CN(Cc3cccnc3)C2)c2c([nH]c3cc(OC)ccc23)[C@H]1CO	.	.	.	.	-	.
CC1CCC(NC(=O)c2cccc(S(=O)(=O)N3CCN(c4ccccc4)CC3)c2)CC1 (stereo not given)	-	-	76.4	-	-	-	MPTP abs DR=-;MPTP counter DR=-
CCN1/C(=C/c2sc(-c3ccccc3C)c[n+]2C)Sc2ccccc21	-	-	95.0	-	-	107.3
O=C(CSc1nc2ccccc2o1)Nc1nc2c(s1)CCCC2	-	-	84	-	-	64
